The list is not random: actives were taken first. Their share in the collection is about 2.5%.
SKN-1 block = C. elegans SKN-1 inhibition; C. elegans VP596 Pgst-4::GFP/RFP ratio, acrylamide-induced, 24 h; inhibition, % at 21.8 µM; 0.49% of 360,000 active; AID 624304;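 active = interference check ratio from 0.5 to 1.5 plus GFP to RFP signal ratio inhibition reaching or exceeding a fixed threshold, cut at about 30% in these data, passing the limit was not always enough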
iPSC survival up = enhancers of human iPSC single-cell survival; hiPSC single-cell survival, ATPlite luminescence; 100% = ROCK inhibitor wells, 0% = DMSO; survival enhancement, % at 20 µM; 0.044% of 360,000 active; in the data active = survival enhancement above about 18%;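 note: cells exposed to compounds for 16 hours before the ATP read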
Cardio protect = protects H9c2 cardiomyocytes from peroxide injury; H2O2 injury protection, ATPLite, 2 h; 0.63% of 360,000 active; AID 588492; protection from H2O2 cell death, % at 20 µM;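 active = compounds giving at least 50% protection of heart cells from peroxide-induced death in the single-dose screen, raw or plate-pattern-corrected value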;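 note: 0% = DMSO wells with peroxide and 100% = DMSO wells without peroxide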
H9c2 TAG inh = inhibitors of triacylglycerol accumulation; inhibition, % at 12.5 µM; 0.66% of 230,000 active; H9c2 cells, Nile Red lipid (TAG) fluorescence; cells loaded with 200 µM oleic acid;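 active = pattern-corrected inhibition of lipid staining of at least 50% with the nuclear-stain viability signal not falling by more than 50%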;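 note: 0% = DMSO wells and 100% = triacsin C control wells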
CRFR2-BP antag = antagonists of CRF-binding protein/CRF-R2 receptor complex; HEK293 CRF-R2/CRF-BP, CRF-induced calcium fluorescence; inhibition, % at 11.8 µM; 0.59% of 350,000 active; AID 588475;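 active = inhibition of the ligand-induced calcium signal above about 50% at the single tested concentration, limit read from the data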
CRFR2-BP ag = CRF-BP/CRF-R2 complex agonism. HEK293 CRF-R2/CRF-BP, calcium dye fluorescence (FLIPR); percent of saturating CRF peptide response. 0.46% of 350,000 active. activation, % at 13.2 µM;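 active = activation of at least 50%, plus an integration ratio under a set limit after plate pattern correction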;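 note: plate controls were neutral control wells without compound for no effect and CRF at EC100 for full effect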
* = called active by the depositor; · = not tested or not shown.

SMILES	SKN-1 block	iPSC survival up	Cardio protect	H9c2 TAG inh	CRFR2-BP antag	CRFR2-BP ag
CCN(c1cccc(C)c1)c1nc2ccsc2c(=O)s1	-2	3	-11	-10	70*	-6
O=c1oc(CCO)cc2ccccc12	2	-3	3	2	7	1
O=C1C(=C(c2ccccc2)N2CCOCC2)Cc2ccccc21	3	-4	-10	84	-15	-2
CCNC(=O)N(C)c1c(CC)nc2ccc(C(=O)Nc3cccc(OCC(=O)N(C)C)c3)cn12	4	19	-1	5	·	·
COc1cccc(C(=O)Nc2nnc(-c3ccc(F)cc3)o2)c1	3	0	28	1	-5	1
O=C(C[C@H]1C[C@H](C(=O)N2CCCCC2)[C@@]2(CCc3ccccc3)c3[nH]c4ccc(Cl)cc4c3CCN2C1=O)NCCN1CCOCC1	-3	-3	-7	10	-3	57*
CCCCN1C(=O)/C(=C/C=C2\Oc3ccccc3N2CC)SC1=S	54	1	-9	-237	-365	287*
O=C1NC[C@H](CC2CCCCC2)N(CCC23CC4CC(CC(C4)C2)C3)C1=O	-6	-3	·	·	·	·
O=C(Nc1cccc(S(=O)(=O)N2CCCCCC2)c1)c1ccc2ccccc2n1	7	1	-13	·	16	0
COc1ccc(OC)c(NC(=O)c2nc(S(=O)(=O)Cc3ccccc3)ncc2Cl)c1	13	1	-16	·	62*	-1
COc1ccc(Cl)c2c1[nH]c1nc(SCc3cccnc3)nnc12	-5	0	-2	14	3	-1
Cc1ccc(N=Nc2ccc(O)c3ncccc23)cc1	5	0	23	87*	10	1
CC1(C)CC(=O)C2=C(C1)OC(N)=C([N+](=O)[O-])C2c1cccs1 (stereo unspecified)	7	3	2	·	-5	5
CCCC(=O)NC(c1ccc(C)cc1)c1ccc2cccnc2c1O (stereo unspecified)	13	0	35	61*	-13	3
O=C(Nc1nnc(-c2ccccc2)o1)c1ccc(Cl)cc1	-19	-1	29	8	73*	54*
Cc1ccc(/C=N/n2c(-c3cccc(Cl)c3)n[nH]c2=S)o1	8	0	-2	3	83*	0
CC1(C)O[C@@H]2C[C@H]3[C@@H]4CCC5=CC(=O)C=C[C@]5(C)[C@@]4(F)[C@@H](O)C[C@]3(C)[C@]2(C(=O)CO)O1	-11	7	8	36	-27	1
NS(=O)(=O)c1ccc(-c2cccc(/C=C3\SC(=O)NC3=O)c2)cc1	2	-1	-7	5	-8	3
Cc1nn(C(=O)CCC(=O)NCc2cccc(F)c2)c2ccccc12	34*	0	0	·	4	1
CCC1(CC)C(=O)N(c2ccccc2)C(=N)N(c2ccccc2)C1=O	6	-2	2	13	5	0
CC(=O)Nc1ccc(S(=O)(=O)N2CCC(C(=O)O)(c3ccccc3)CC2)cc1	15	0	-2	-5	8	-2
CC1=NOC(=O)/C1=C\c1ccc(-c2ccccc2Br)o1	5	-1	-23	13	-32	51*
C(=N\NC1=Nc2cccc3cccc1c23)/c1ccccn1	7	-2	1	51*	-16	2
COc1ccc(-c2cc(C(=O)Oc3ccc([N+](=O)[O-])cc3)c3ccccc3n2)cc1	-7	-4	-14	6	-24	1
c1csc(Cn2nnnc2CN2CCN(c3nc4ccccc4s3)CC2)c1	36*	-2	-1	-5	-8	2

Screening results from PubChem BioAssay.
